Results published in PubChem BioAssay.

Assay: growth of efflux-deficient E. coli DRC39 – strain DRC39, OD650, 48 h, E. coli filamentation inducers, primary screen (AID 1179);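 note: screen aims at cell division blockers that make cells filament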
Conditions: E. coli DRC39 delta-acrAB growth, higher = more signal, called active from +8 up or from −8 down

z-score, inactive:
COc1cc(OC)c(C(O)C2C=CC3C(=O)NC(=O)C3N2Nc2ccccn2)cc1Br (stereo not given) -0.512, C=CCNC(=O)[C@@H]1[C@H]2C(=O)O[C@H](c3ccccc3)[C@H](c3ccccc3)N2[C@H](c2ccc(OCCO)cc2)[C@@]12C(=O)N(C(=O)OCCOC)c1ccc(C#CCC(C(=O)OC)C(=O)OC)cc12 -0.033, COC(=O)c1c(CC[C@@H](CO)NC(=O)NCCc2c[nH]c3ccccc23)oc(C(=O)Cc2ccccc2)c1C(=O)OC 0.733, O=C(O)[C@H](Cc1ccccc1)n1cc(-c2ccccc2)nn1 -0.202, CC(C)NC(=O)[C@@]1(Cc2ccccc2I)c2ccccc2C(=O)N(Cc2ccccc2Cl)[C@H]1c1ccc(CO)cc1 -0.706, CC(C)=CCCC(C)=CC(O)C1C=CC2C(=O)N(c3ccccc3)C(=O)C2N1Nc1ccc(C(C)C)cc1 (stereo not given) -0.306, [N-]=[N+]=NCc1ccccc1[C@H]1OC(c2ccc(OCCCO)cc2)=N[C@@]1(Cc1ccccc1)C(=O)N1CCCCC1 1.25, CC(C)N1CC=CC23O[C@@H]4C=CCOC(=O)[C@@H]4[C@H]2C(=O)N(CCCCCO)[C@@H]3C1=O (stereo not given in full) -0.134, CCOC(=O)[C@H]1C/C=C/C[C@H](C(=O)OCC)C(=O)O[C@H]2[C@@H](OC)O[C@H](CO)[C@@H](OC(=O)c3ccc(Br)cc3)[C@@H]2OC1=O 0.485, O=C(O)[C@H]1C[C@H]2C(=O)N3CCC[C@H]3C(=O)N2[C@H]1c1ccc(O)cc1 0.715
